M1 antag = antagonists of rat M1 muscarinic receptor. AID 628, 2007. actives 3.4% (n = 64,000). CHO-M1 cells, Fluo-4 calcium, ACh EC80 antagonist mode; hits give low values. B-score at 10 µM. Muscarinic acetylcholine receptor M1 (Rattus norvegicus), P08482;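 active = calcium fluorescence response, raw or row-and-column corrected B-score, differing from the plate sample mean either way at a set confidence level, mostly lower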
Cav32 inh = Cav3.2 calcium influx blockers – cell-based, Fluo-4 calcium fluorescence, FDSS, MLSMR library, primary screen; Cav3.2-expressing cells; hits give low values; actives 4% (n = 100,000); B-score at 10 µM;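 active = single-dose well whose peak fluorescence ratio is a statistical outlier from its plate by either plate-standardised score or position-corrected B-score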
M1 agonist = M1 muscarinic receptor agonists, primary screen, CHO-M1 cells, Fluo-4 calcium, agonist mode; actives 3% (n = 64,000); B-score at 10 µM; Fluo-4 calcium fluorescence; hits give high values; Muscarinic acetylcholine receptor M1; AID 626, 2007;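 active = fluorescence rise, raw or as B-score row- and column-corrected plate score, outside the 99.7% band of its plate's samples, either direction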
Pyk2 oligo antag = antagonists of Pyk2 self-association, primary screen, Q293 cells, FERM NanoBiT luminescence, HTS; actives 0.83% (n = 99,000); hits give low values; z-score (the deposit names both 25 µM and 10 µM); Protein-tyrosine kinase 2-beta (Homo sapiens), Q14289; AID 1347419, 2020;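 active = Z-score of -3 or lower, scaled per plate to the spread of control and sample wells; inactive = z-score above -3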;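 also: negative z-score means lost luminescence so less FERM oligomerization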
* marks the source's active call; other numbers are inactive results; . = no result given. Compounds with a hit are over-represented: about 7.1% of the library has one in this group of screens.

SMILES | M1 antag | Cav32 inh | M1 agonist | Pyk2 oligo antag
CC(C)OC(=O)NCCOC(=O)Nc1ccc(Cl)c(Cl)c1 | . | -7* | . | 1.2
Cc1cc(C)c(S(C)(=O)=O)c(Sc2ccc(Cl)cc2)n1 | . | -0.13 | . | -0.07
CC1CCC(NC(=O)Cn2c3c(c(-c4ccccc4Cl)cc2=O)CCC3)CC1 (centres undefined) | . | -5.1* | . | .
CC(C)CNC(=O)C1CC(=O)OC12CCCCC2 (centres undefined) | 2.1* | -0.098 | 0.92 | 3.1
Cc1cccc(NC(=O)CNc2cc(C)ccc2C)c1 | -1.6 | -5.8* | 0.093 | 0.86
O=C1C=C(O)c2cccc(O)c2C1=O | . | 0.54 | . | .
CCOC(=O)/C(C#N)=C/C1=C(N2CCCC2)CC(C)(CC)OC1 (centres undefined) | . | 2.5 | . | 0.52
O=C(CSc1nccn1-c1cccc(Cl)c1)Nc1ccc2c(c1)OCCO2 | -0.63 | -3.7* | 0.86 | .
COc1cccc(CNC(=O)C2CCN(S(=O)(=O)N3CC(C)CC(C)C3)CC2)c1 (centres undefined) | -1.4 | 0.22 | 0.67 | 0.37
CC(C)c1ccc(-c2nn(-c3ccccc3)cc2C2C(C#N)=C(N)OC3=C2C(=O)CC(C)(C)C3)cc1 (centres undefined) | . | -5.3* | . | -0.91
CCCCNC(=O)c1onc(CSc2ccccc2)c1C(=O)O | . | 0.075 | . | .
COc1ccc(-c2nnc(SC(C)C(=O)NCc3ccc4c(c3)OCO4)n2Cc2ccco2)cc1 (centres undefined) | . | -5.3* | . | 0.38
O=C1NC(c2ccccc2)=C(c2nc3ccccc3s2)C(c2ccc(F)cc2)N1 (centres undefined) | . | -5.1 | . | -3.2*
Cc1noc(C)c1S(=O)(=O)N(CC(=O)N1CCCCCC1)c1ccc(C(C)C)cc1 | 0.6 | -4.1* | 0.4 | .
CC(C)N=c1cc2n(-c3ccc(Cl)cc3)c3ccccc3nc-2cc1Nc1ccc(Cl)cc1 | 0.71 | -3.9* | -0.75 | .
O=C(CN1CCOCC1)N1CCN(S(=O)(=O)c2ccccc2)C1c1ccccc1 (centres undefined) | 0.39 | -0.51 | 0.41 | 0.56
O=C(COc1cccc2ccccc12)N1CCN(c2ccccc2)CC1 | -0.32 | . | 0.99 | 1.1
CC1CC(N(C(=O)c2ccco2)c2ccccc2)c2ccccc2N1 (centres undefined) | 0.21 | -4.3* | 0.048 | -0.58
Cn1c(=O)c2c(nc(SCc3ccccc3)n2Cc2ccc(Cl)cc2)n(C)c1=O | . | -4.4* | . | -1.7
Cc1cc(NC(=O)c2cc3ccccc3oc2=O)no1 | . | -0.41 | . | -0.46
O=C(Cc1cccc(C(F)(F)F)c1)NCc1ccc(Cl)cc1Cl | . | . | . | -0.58
c1ccc(N2CCN(c3nc(NCc4ccco4)c4ccccc4n3)CC2)cc1 | -0.65 | -2 | 0.27 | -1.8
CC1=C(C(=O)OC(C)C)C(c2ccccc2)NC(=S)N1C (centres undefined) | . | . | . | 0
O=C(Nc1ccc2c(c1)OCO2)N1CCN(c2ncc(C(F)(F)F)cc2Cl)CC1 | . | -6.6* | . | -0.68
Cc1cccc(NC(=O)Cn2cccc2)c1 | 0.046 | -0.064 | -0.64 | 1.7
SMILES | M1 antag | Cav32 inh | M1 agonist | Pyk2 oligo antag
O=c1cc(-c2ccccc2)[nH]n1-c1nc2ccccc2[nH]1 | -0.46 | -5.6* | -0.97 | 0.15
O=c1cc(-c2ccccc2)nc2nc(SCc3ccccc3)[nH]n12 | 0.5 | -4.6* | -0.29 | -0.31
CC(C)CN(CC(C)C)C(=O)CS(=O)(=O)Cc1ccccc1 | -0.51 | 0.46 | -0.58 | 0.41
C=C1CCC(C)C(C)(CCC2=CCOC2=O)C/C=C\C=C/1C(=O)O (centres undefined) | . | -3.9* | . | .
COc1ccc(-n2c(Cc3cccn3C)nnc2SCC(=O)NCc2ccccc2Cl)cc1 | -0.89 | 0.27 | -0.76 | .
O=C(O)C(Cc1ccccc1)n1cccc1 (centres undefined) | 1.6 | 0.46 | 1.1 | 0.18
COc1ccc(C)cc1NC(=O)C(=O)NCc1ccncc1 | . | 0.96 | . | 0.02
CCc1cc2c(=O)n(Cc3ccco3)c(SCC(=O)N3CCCc4ccccc43)nc2s1 | 0.15 | -5.3* | -0.69 | -0.24
COc1cc(-c2c(C#N)c(N)nc3c2c(C)nn3-c2ccc(C)c(C)c2)cc(OC)c1OC | . | -4.8* | . | -3.4*
CN1CCCC(n2nc(Cc3ccc(Cl)cc3)c3ccccc3c2=O)CC1 (centres undefined) | . | -0.73 | . | .
CCOc1cc(CNc2cccc3ccccc23)cc(Br)c1OCC(=O)NC(C)(C)C | . | -1.9 | . | -3.7*
O=C(O)C1=C[C@H](c2cccs2)C[C@H](OCc2ccc(CO)cc2)O1 | . | 0.34 | . | .
